Screening data (PubChem BioAssay)
STK33 kin inh – STK33 kinase inhibitors, primary screen, biochemical, luminescence, ADP-Glo, MBP substrate | inhibition, % at 12.5 µM | 0.44% of 27,000 active; in the data active = inhibition above about 20%; inconclusive = no clear call, values can overlap the other calls
Target sequence (Q9BYT3 whole entry, looked up): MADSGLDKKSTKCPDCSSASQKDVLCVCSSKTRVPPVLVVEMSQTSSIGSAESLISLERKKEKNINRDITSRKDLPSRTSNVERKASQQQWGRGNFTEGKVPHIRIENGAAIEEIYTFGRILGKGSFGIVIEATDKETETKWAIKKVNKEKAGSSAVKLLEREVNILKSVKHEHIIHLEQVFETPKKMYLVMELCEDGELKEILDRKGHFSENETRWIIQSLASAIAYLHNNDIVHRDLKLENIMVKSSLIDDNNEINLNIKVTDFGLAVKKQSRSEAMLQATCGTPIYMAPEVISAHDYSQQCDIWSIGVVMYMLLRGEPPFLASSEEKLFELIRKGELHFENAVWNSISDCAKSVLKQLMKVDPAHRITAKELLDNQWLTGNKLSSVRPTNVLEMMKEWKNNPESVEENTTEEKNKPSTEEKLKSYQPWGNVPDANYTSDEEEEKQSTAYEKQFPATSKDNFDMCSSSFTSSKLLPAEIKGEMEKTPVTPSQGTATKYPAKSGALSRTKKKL
PD-1 reversal – activators reversing PD-1 mediated T-cell inhibition, primary screen, luminescence, primary human CD4 T cells, PD-L1 beads; CellTiter-Glo 96 h; activation, % (no concentration beside the values); 29,000 tested, under 10 active; AID 2316, 2010; call rule not given here;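 also: 0% = median vehicle wells and 100% = positive control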
NOMO-1 viab – NOMO-1 AML cell viability reduction, primary screen, STK33 inhibitor project, CellTiter-Glo luminescence; AID 2330, 2010; NOMO-1 AML viability, 72 h; 7.5% of 37,000 active; inhibition, % (test concentration not listed); in the data active = inhibition above about 80%; inconclusive = no clear call, values can overlap the other calls
Active calls of the source: *; ? = inconclusive; . = no result shown. Only a selection was taken, and hits are over-represented in it overall.

SMILES	STK33 kin inh	PD-1 reversal	NOMO-1 viab
COC(=O)[C@@H]1C[C@@]23C=CC[N+]4([O-])CC[C@@]5(c6ccccc6N[C@@]15C2C)[C@H]34 (stereo partly drawn)	-11	1	17
COCCNS(=O)(=O)c1cc([N+](=O)[O-])ccc1C	2	.	34
Oc1ccc(C2CNCCc3c2cc(O)c(O)c3Cl)cc1 (stereo not drawn)	0	.	14
O=C(Cn1c(=O)oc2ccccc21)Nc1cccc([N+](=O)[O-])c1	2	2	28
Cc1ccc(C(=O)Nc2cc3ccccc3oc2=O)cc1	.	0	139*
O=C1C(=O)N(Cc2ccco2)C(c2cccs2)C1C(=O)c1cccs1 (stereo not drawn)	-1	6	11
O=C(COC(=O)C1CC=CCC1C(=O)OCC(=O)c1ccc(Cl)cc1)c1ccc(Cl)cc1 (stereo not drawn)	.	-2	45
C[C@@H]1CN([C@H](C)CO)C(=O)c2cccc(NC(=O)CCCCCC(=O)Nc3ccccc3N)c2O[C@H]1CN(C)Cc1ccc(-c2ccccc2)cc1	.	0	126*
COc1ccc(C(C)=O)cc1CSc1nnc(-c2cccc(Br)c2)n1-c1ccccc1	1	.	29
Cc1sc(NC(=O)COc2ccc(-c3ccccc3)cc2)c(C(N)=O)c1C	9	1	-3
O=C(NC1CC1)[C@@H]1c2ccccc2C(=O)N(CC23CC4CC(CC(C4)C2)C3)[C@H]1c1ccc(CO)cc1	-3	.	.
C[C@H](CO)N1C[C@H](C)[C@@H](CN(C)Cc2ccc(-c3ccccc3)cc2)Oc2ccc(NS(=O)(=O)c3ccc(Cl)cc3)cc2C1=O	.	-1	62
CS(=O)(=O)c1sc(NC(=O)Nc2ccc(Cl)cc2)c2c1C=CCC2	.	0	122*
C[C@H]1CN([C@@H](C)CO)C(=O)Cc2cc(NC(=O)Nc3ccccc3)ccc2O[C@@H]1CN(C)CC1CC1	1	0	-1
COc1ccc(CN(C)C[C@H]2Oc3c(NC(=O)Nc4ccc(OC)cc4)cccc3C(=O)N([C@H](C)CO)C[C@H]2C)cc1	.	-1	2
COc1ccc(S(=O)(=O)Nc2cccc3c2O[C@@H](CN(C)Cc2ccc(C(=O)Nc4ccccc4N)cc2)[C@H](C)CN([C@H](C)CO)C3=O)cc1	.	-2	72
C[C@@H]1CN([C@H](C)CO)C(=O)Cc2cc(NS(=O)(=O)c3ccc(Cl)cc3)ccc2O[C@@H]1CN(C)CC1CCCCC1	-6	-7	114*
O=C(CC1(O)C(=O)Nc2ccc([N+](=O)[O-])cc21)c1ccccc1 (stereo not drawn)	-1	.	15
COc1cccc(C(=O)OCC(=O)c2ccccc2)c1OC	.	0	-20
CC(C)(C)C1CC=C2[C@H](C1)[C@@H](c1ccsc1)C(C#N)=C(N)C2(C#N)C#N (stereo partly drawn)	.	0	23
Cc1nc(SC(C(=O)O)c2ccccc2)cc(-c2ccccc2)n1 (stereo not drawn)	-1	0	27
C[C@@H]1CN([C@@H](C)CO)C(=O)Cc2cc(NS(C)(=O)=O)ccc2O[C@@H]1CN(C)Cc1ccc(Cl)c(Cl)c1	2	-3	6
C[C@@H]1CCCCO[C@H](CN(C)S(=O)(=O)c2cccs2)[C@@H](C)CN([C@H](C)CO)C(=O)c2cc(NC(=O)Nc3ccc(C(F)(F)F)cc3)ccc2O1	1	-3	90*
C[C@@H]1CN([C@H](C)CO)C(=O)c2cccc(NS(=O)(=O)c3ccc(F)cc3)c2O[C@@H]1CN(C)Cc1ccc(C(=O)Nc2ccccc2N)cc1	.	-2	127*
COc1cccc(OCC(=O)Nc2ccc(OC)c(NC(=O)c3ccco3)c2)c1	-1	.	24
SMILES	STK33 kin inh	PD-1 reversal	NOMO-1 viab
C[C@H](CO)N1C[C@H](C)[C@H](CN(C)Cc2ccccc2)Oc2ccc(NC(=O)Nc3ccccc3)cc2CC1=O	.	.	63
Nc1nc(N(Cc2ccccc2)Cc2ccccc2)nc(C(F)(F)F)n1	.	0	120*
C[C@H]1CN([C@@H](C)CO)C(=O)c2cccc(NC(=O)CCCCCC(=O)Nc3ccccc3N)c2O[C@@H]1CN(C)CC1CC1	.	-1	120*
COc1ccc(NC(=O)Nc2cccc3c2O[C@@H](CN(C)Cc2ccccc2)[C@H](C)CN([C@@H](C)CO)C3=O)cc1	.	-4	93*
C[C@H](CO)N1C[C@H](C)[C@H](CN(C)Cc2ccc(Oc3ccccc3)cc2)Oc2ccc(NC(=O)Nc3cccc4ccccc34)cc2CC1=O	-2	-1	10
C[C@@H]1CN([C@@H](C)CO)C(=O)c2cc(NC(=O)CCCCCC(=O)Nc3ccccc3N)ccc2O[C@@H]1CN(C)Cc1ccc2c(c1)OCO2	.	-1	95*
Cc1c(C)c(C)c(CSc2ccccn2)c(C)c1C	.	1	33
Cc1ccc(S(=O)(=O)Nc2ccc3c(c2)C(=O)N([C@H](C)CO)C[C@@H](C)[C@H](CN(C)Cc2ccc(Cl)c(Cl)c2)O3)cc1	.	0	104*
COc1cc2c(cc1NC(=O)COC(C)=O)oc1ccccc12	0	0	4
C[C@@H]1CCCCO[C@@H](CN(C)Cc2ccc(C(F)(F)F)cc2)[C@@H](C)CN([C@H](C)CO)C(=O)c2cc(NS(=O)(=O)c3ccc(F)cc3)ccc2O1	1	-8	110*
C[C@@H]1CN([C@H](C)CO)C(=O)c2cccc(NC(=O)c3nc4ccccc4s3)c2O[C@H]1CN(C)CC1CCCCC1	.	-4	116*
O=C1O[C@H](c2ccccc2)[C@H](c2ccccc2)N2[C@H]1[C@@H](C(=O)N1CCN(c3ncccn3)CC1)[C@]1(C(=O)Nc3ccc(C#CC4=CCCCC4)cc31)[C@H]2c1ccccc1OCCO	8	.	.
COc1ccc(NC(=O)Nc2cccc3c2O[C@H](CN(C)C(=O)Nc2ccc(C(F)(F)F)cc2)[C@@H](C)CN([C@H](C)CO)C3=O)cc1	.	.	23
COC1C=CC23c4cc5c(cc4CN(C[C@H]2O)[C@@H]3C1)OCO5 (stereo partly drawn)	0	.	?
C[C@@H]1CN([C@@H](C)CO)C(=O)c2cc(NC(=O)Cc3ccccc3)ccc2O[C@H]1CN(C)Cc1ccc(C(=O)Nc2ccccc2N)cc1	.	-1	?
C[C@@H]1CN([C@@H](C)CO)C(=O)Cc2cc(NC(=O)C3CCCCC3)ccc2O[C@@H]1CN(C)Cc1ccc(Cl)c(Cl)c1	-2	.	123*
Cc1nc(-c2ccccc2)sc1C(=O)C1C(=O)C(=O)N(CCN2CCOCC2)C1c1ccccc1F (stereo not drawn)	-3	.	14
O=C(CSc1nc2ccccc2c(=O)n1-c1ccc(Cl)cc1)Nc1ccc(Cl)c(Cl)c1	2	2	53
[N-]=[N+]=NCc1ccccc1C[C@@]1(C(=O)NCc2ccccc2)N=C(c2ccc(OCCCO)cc2)O[C@@H]1c1ccccc1	-3	.	.
COc1ccc(CN(C)C[C@H]2Oc3c(NC(=O)C4CCCCC4)cccc3C(=O)N([C@H](C)CO)C[C@H]2C)cc1	.	0	20
CC(=O)O[C@@H]1CC2C(C)(C)CCC[C@]2(C)C2CC[C@]3(C)C(=CC(=O)O[C@H]3c3ccoc3)[C@@]21C (stereo partly drawn)	3	.	99*
Cc1ccc(Cn2nc(C(=O)Sc3cccc(Cl)c3Cl)cc2C)cc1	-2	-3	69
C[C@@H]1CN([C@H](C)CO)C(=O)Cc2cc(NC(=O)Nc3ccc(C(F)(F)F)cc3)ccc2O[C@@H]1CN(C)Cc1ccncc1	-1	-3	?
O=C(O)CCC(=O)c1ccc(-c2ccccc2)cc1	-2	.	2
C[C@@H]1CN([C@@H](C)CO)C(=O)c2cc(NC(=O)Nc3ccc(C(F)(F)F)cc3)ccc2O[C@@H]1CN(C)S(=O)(=O)c1ccccc1	2	-1	90*
